Measurements published in PubChem BioAssay AID624330 (Southern Research Specialized Biocontainment Screening …, 2012).
In all, about 340,000 compounds went through this assay and about 2,100 (0.62%) were called active.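 How the source made its calls: active means first-screen hits whose inhibition reached a set limit at any dose in the follow-up dose series; inconclusive means inhibition above the set first-screen limit but never retested; inactive means the rest.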 Only a sample is shown. Results with a measured potency or affinity are listed apart.

molecular target: Rac GTPase-activating protein 1 (Homo sapiens) (UniProt Q9H0H5); assay: MgcRacGAP GTPase-activating activity inhibitors, confirmation, biochemical, ADP Hunter fluorescence, primary and confirmatory (AID 624330); details: MgcRacGAP-stimulated Rac1 GTP hydrolysis, at 30 µM, active compounds read high, GST-tagged Rac1 F28L mutant substrate;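 further: fluorescence reports GDP produced by GAP-driven GTP hydrolysis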
Sequence (Q9H0H5 whole entry, looked up): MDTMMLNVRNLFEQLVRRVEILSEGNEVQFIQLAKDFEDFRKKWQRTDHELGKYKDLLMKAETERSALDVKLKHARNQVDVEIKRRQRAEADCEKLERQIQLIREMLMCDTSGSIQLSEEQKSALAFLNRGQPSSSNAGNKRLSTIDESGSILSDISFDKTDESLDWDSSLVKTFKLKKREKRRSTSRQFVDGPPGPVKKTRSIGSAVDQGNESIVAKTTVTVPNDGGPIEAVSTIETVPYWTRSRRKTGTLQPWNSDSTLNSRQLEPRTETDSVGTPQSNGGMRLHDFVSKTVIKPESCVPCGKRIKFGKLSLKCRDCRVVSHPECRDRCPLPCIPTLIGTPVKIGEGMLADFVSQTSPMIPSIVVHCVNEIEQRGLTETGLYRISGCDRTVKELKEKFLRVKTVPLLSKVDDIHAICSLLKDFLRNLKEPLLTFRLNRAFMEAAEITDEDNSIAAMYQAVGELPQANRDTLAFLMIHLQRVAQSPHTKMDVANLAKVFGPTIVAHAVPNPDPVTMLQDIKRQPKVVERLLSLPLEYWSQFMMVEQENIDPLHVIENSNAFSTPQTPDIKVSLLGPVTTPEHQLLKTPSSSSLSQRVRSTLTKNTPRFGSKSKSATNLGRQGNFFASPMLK

inhibition, inactive:
COCC1CCN(C(=O)c2cc(COc3ccc(OC)cc3Cl)on2)C1 (configuration not stated) 10.9%
COC(=O)C1(Cc2ccc(O)cc2)OC(=O)C(O)=C1c1ccc(O)cc1 (configuration not stated) 16.3%
CC(=O)Nc1ccc(S(=O)(=O)c2ccc(C)cc2)cc1 10.7%
Cc1ccc(S(=O)(=O)c2ccc(C)cc2)cc1 5.53%
COc1cc(C(=O)NCCC(=O)N2CCC3(CC2)NCCc2[nH]cnc23)cc(OC)c1OC 1.24%
CCC1CCCCN1C(=S)NC(=O)c1ccc(F)c(S(=O)(=O)N2CCOCC2)c1 (configuration not stated) 0.38%
O=C(Cc1cscn1)c1ccc(O)cc1O 0.47%
Cc1nc(C/C(=N\Nc2ccccc2)c2ccc(O)cc2O)cs1 10.9%
Cc1nc(CC(=O)c2ccc(O)cc2O)cs1 -0.73%
Oc1ccc(/C(Cc2ccccn2)=N\Nc2ccccc2)c(O)c1 13.1%
C#CCOCCOCCOCCNc1nc(N2CCN(C(=O)CCCCCCCCCCNC(=O)[C@@H](CCC(=O)O)n3cc(CCCCCN)nn3)CC2)nc(N2CCN(C(=O)CCCCCCCCCCNC(=O)[C@@H](CCC(=O)O)n3cc(CCCCCN)nn3)CC2)n1 0.63%
CCn1c(C)nc2c(C)[n+](CC(=O)c3ccc(Br)cc3)ccc21 8.56%
CSc1nnc2ccc(-c3ccccn3)nn12 -3.72%
COc1ccc(NC2CCCN(C(=O)c3cccc(C)n3)C2)cc1OC (configuration not stated) 26.1%
Oc1cccc(/C=N/Nc2ncnc3c2ncn3Cc2ccccc2)c1 15.2%
COc1cccc(/C=N/Nc2ncnc3c2ncn3Cc2ccccc2)c1O 7.53%
COc1cccc(C2C(C(=O)c3cccs3)=C(O)C(=O)N2CCN2CCOCC2)c1OC (configuration not stated) 10.9%
O=c1ccn([C@@H]2O[C@H](CNCC3=Cc4cc(O)ccc4OC3)[C@@H](O)[C@H]2O)c(=O)[nH]1 20%
Cc1cn([C@H]2C[C@H](O)[C@@H](CNCc3ccccc3)O2)c(=O)[nH]c1=O 7%
COC(=O)c1ccc(CNC(=O)C2CCC(=O)N(CCc3ccccc3)C2)cc1 (configuration not stated) 6.06%
Cn1c(=O)c([N+](=O)[O-])c(NCc2ccccc2Cl)c2ccccc21 8.45%
O=c1/c(=C\c2ccc(F)cc2)sc2n1CCCN=2 -5.16%
O=c1/c(=C\c2ccc3c(c2)OCO3)sc2n1CCCN=2 8.3%
O=c1/c(=C/c2ccc([N+](=O)[O-])cc2)sc2n1CCCN=2 9.61%
CN(C)c1ccc(/C=c2\sc3n(c2=O)CCCN=3)cc1 9.18%
COc1ccc(CCNS(=O)(=O)c2cn(C)c(=O)n(C)c2=O)cc1OC -1.5%
CCc1ccccc1NC(=O)NCc1ccccn1 7.56%
Cc1ccc(C)c2c1cc(C)c1nnc(SCC(=O)Nc3nc4c(s3)CCCC4)n12 6.82%
CCOC(=O)C1=NN(c2ccccc2)C(=O)/C1=C\c1ccc(N(C)C)cc1 14.6%
CN(C)c1ccc(/C=C2\CCCc3c2nc2ccccc2c3C(=O)O)cc1 28.8%
CC(=O)N1/C(=C/c2ccc(N(C)C)cc2)C(=O)c2ccccc21 10.6%
CN(C)c1ccc(/C=C2\CCCCC2=O)cc1 22%
CN(C)c1ccc(/C=C2\SC(=O)N(CC(O)Cn3c4ccccc4c4ccccc43)C2=O)cc1 (configuration not stated) 9.97%
CC1=NN(c2cccc(F)c2)C(=O)/C1=C/c1ccc(N(C)C)cc1 4.18%
CN(C)c1ccc(/C=C/c2nc3ccccc3c(=O)n2-c2ccc(C(=O)O)cc2)cc1 21.8%
CCOC(=O)CC1=NN(c2ccccc2)C(=O)/C1=C\c1ccc(N(C)C)cc1 12%
Cc1ccc(/C=C/C(=O)OCC(=O)NCCN2C(=O)CSC2=O)o1 5.03%
Cc1nc(CNC(=O)C2CCC(=O)N(CCc3ccc(Cl)cc3)C2)sc1C (configuration not stated) 10.8%
COc1cc(/C=N/Nc2nc(Nc3ccccc3)nc(N3CCOCC3)n2)ccc1OC(=O)c1ccco1 8.66%
CN(C)c1ccc(-c2n(C)c3ccccc3[n+]2C)cc1 3.74%
CN(c1ccc(Cl)cc1)c1cc(=O)n(C)c2ccccc12 -1.02%
Cc1ccc(NC(=O)c2cccc(Oc3ccc([N+](=O)[O-])cc3)c2)c(C(=O)O)c1 7.38%
O=C(Nc1ccc([N+](=O)[O-])cc1)c1cccc([N+](=O)[O-])c1 16.6%
Cc1cc(NC(=O)CN2C(=O)NC(C)(CC(C)C)C2=O)no1 (configuration not stated) 3.59%
COc1ccc(C(=O)O)cc1NC(=S)NC(=O)/C=C/c1ccc(C(C)C)cc1 14.7%
COC(=O)c1cc(=O)n(Cc2cccs2)c(=NCc2cccs2)s1 3.47%
CCOC(CN=c1nc(N(C)C)ss1)OCC 30.1%
Cc1cc(C2(O)C(=O)Nc3ccccc32)ccc1F (configuration not stated) -6.52%
COc1cccc(-c2cc(C(F)(F)F)n3nc(C(=O)Nc4c(C)n(C)n(-c5ccccc5)c4=O)cc3n2)c1 7.24%
O=C(Nc1ccccc1Cl)Nc1ccccc1Cl 10.3%
O=C(Nc1ccccc1Cl)c1ccc(C(=O)Nc2ccccc2Cl)cc1 3.72%
Cc1n[nH]c(C)c1N1C(=O)c2cccc3cc(Br)cc(c23)C1=O 15.9%
O=C(N/N=C/c1ccc(F)cc1)c1ccccc1 5.65%
O=C(N/N=C/c1ccccc1)c1ccc(-c2ccccc2)cc1 5.75%
O=C(NCc1ccccc1)C1Cc2ccccc2CN1C(=O)c1ccco1 (configuration not stated) 6.98%
COc1cc(/C=N/O)cc(Br)c1OCc1ccc(Cl)cc1 0.88%
CCCCN(C(=O)Cn1nnc2ccccc21)C(C(=O)NCCOC)c1cccs1 (configuration not stated) 9.34%
O=[N+]([O-])c1ccc(O)c2cccnc12 5.34%
O=C(O)c1ccccc1Nc1ccc([N+](=O)[O-])c2nonc12 5.2%
CS(=O)(=O)c1ccc(C(=O)Nc2ccc(S(=O)(=O)N3CCCCC3)cc2)cc1 3.97%
O=c1[nH]c2cc([N+](=O)[O-])ccc2c2ccccc12 2.35%
Nc1nc2ccc([N+](=O)[O-])cc2[nH]1 0.04%
O=C1N(C2CCCC2)C[C@@H]2C[C@@H](c3cn[nH]c3-c3ccc(Cl)cc3)N3CCC[C@@]123 7.84%
COc1ccc(CN2C3CCC2CC(NC(=O)c2cc(OC)c(OC)c(OC)c2)C3)cc1 (configuration not stated) 9.16%
Cc1ccc(S(=O)(=O)N(C)CC(=O)Nc2ncccc2C)cc1 -0.45%
CCCNC(=S)N1CC2(C)CN(C(=O)C(=O)OC)CC(C)(C1)C2=O 2.02%
CC(=O)N(c1ccccc1)c1nnc(-c2cnc(C)cn2)s1 -6.48%
Cc1c(O)ccc2c3c(c(=O)oc12)CCC(C)C3 (configuration not stated) 29.3%
CC(=O)Oc1ccc2c3c(c(=O)oc2c1C)CCCC3 4.5%
CCOC(=O)CSc1nc2c(sc(=S)n2-c2ccccc2OC)c(=O)n1-c1ccccc1OC 3.56%
COc1ccc(CCN(C)CC(O)COc2ccc(C(C)=O)cc2OC)cc1OC (configuration not stated) 16.6%
COc1cc(C(C)=O)ccc1OCC(O)CNCC(O)c1ccccc1 (configuration not stated) 20.6%
CC(=O)Nc1ccc(CN2CCCC(CCC(=O)NCc3ccccc3F)C2)cc1 (configuration not stated) 3.48%
CCN1CCN(CCNC(=O)C2CCCN(Cc3nc(-c4cccc(Cl)c4)oc3C)C2)CC1 (configuration not stated) 5.46%
O=C(c1cccc(Cl)c1)N1CCN(Cc2ccc3c(c2)OCO3)CC1 7.04%
O=C(c1cccc(C(=O)N2CCN(Cc3ccccc3)CC2)c1)N1CCN(Cc2ccccc2)CC1 9.35%
O=C(c1cccs1)N1CCN(Cc2cccnc2)CC1 30.4%
O=C(c1cccs1)N1CCN(Cc2ccccc2)CC1 7.61%
CCSc1nnc(-c2cccc(S(=O)(=O)N(C)C)c2)n1-c1cc(OC)ccc1OC 1.21%
Cc1ccc(OCCCC(=O)N(C)CC(=O)Nc2ccccc2Cl)cc1 2.87%
CC(C)[C@H](NC(=O)c1ccco1)C(=O)Nc1ccc(N2CCCCCC2)cc1 9.75%
O=C(c1ccccc1)c1c[nH]c(C(=O)NCc2cccnc2)c1 -1.95%
COc1ccc2c(c1)CCc1c(C(=O)N(C)c3ccccc3)noc1-2 7.96%
Cc1ccsc1/C=C(\C#N)C(=O)NCc1ccco1 2.06%
Cc1sccc1/C=N/NC(=O)c1ccco1 3.82%
CC(=O)Oc1ccc(C(=O)Cc2ccc3ccccc3n2)c(O)c1C -0.13%
Cc1c(O)ccc(/C(Cc2ccc3ccccc3n2)=N\N)c1O 14.8%
O=C(NCC1CCCO1)c1cnn2c(C(F)F)cc(C3CC3)nc12 (configuration not stated) -0.05%
CCC(CO)Oc1cc(NCc2cccc(F)c2)c2ncn(C(C)C)c2c1 (configuration not stated) 6.74%
COc1cc(/C=C/C(=O)OCC(=O)N2CCCCCC2)ccc1OCC#N 3.21%
Nc1ccccc1N1CCN(C(=O)c2ccccc2)CC1 12.8%
COc1ccc(OCc2cc(C(=O)NC(C)c3nc(C)cs3)no2)c(Cl)c1 (configuration not stated) 7.35%
